# Reference: publication PMC5540273 (PLoS ONE, 2017)
# Like-named read-outs stand apart in the source and are kept apart here.
# Legend:
# STK16 = details: concentration: 1 μM, replicates: in singlicate; n = 1
# STK33 = details: concentration: 1 μM, replicates: in singlicate; n = 1
# STK35 = details: concentration: 1 μM, replicates: in singlicate; n = 1
# STK36 = details: concentration: 1 μM, replicates: in singlicate; n = 1
# STK39 = details: concentration: 1 μM, replicates: in singlicate; n = 1
# SYK = details: concentration: 1 μM, replicates: in singlicate; n = 1
# SgK110 = details: concentration: 1 μM, replicates: in singlicate; n = 1
# TAK1 = tested on: T1, TAK1; details: concentration: 1 μM, replicates: in singlicate; n = 1
# T1 construct: gene MAP3K7
# TAOK1 = details: concentration: 1 μM, replicates: in singlicate; n = 1
# TAOK2 = details: concentration: 1 μM, replicates: in singlicate; n = 1
# TAOK3 = details: concentration: 1 μM, replicates: in singlicate; n = 1
# TBK1 = details: concentration: 1 μM, replicates: in singlicate; n = 1
# TEC = details: concentration: 1 μM, replicates: in singlicate; n = 1
# TESK1 = details: concentration: 1 μM, replicates: in singlicate; n = 1
# TGFBR1 = details: n = 1
# TGFBR2 = details: concentration: 1 μM, replicates: in singlicate; n = 1
# TIE1 = details: concentration: 1 μM, replicates: in singlicate; n = 1
# TIE2 = tested on: T2, TIE2; details: concentration: 1 μM, replicates: in singlicate; n = 1
# T2 construct: gene TEK
# TLK1 = details: concentration: 1 μM, replicates: in singlicate; n = 1
# TLK2 = details: concentration: 1 μM, replicates: in singlicate; n = 1
# [1] = concentration: 1 μM, replicates: in singlicate
# 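Further: KINOMEscan kinase panel screen.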
smiles,measurement,setting,value
CN(C)CCN(C)C(=O)c1cc(-c2ccncc2)c(-c2ccc(Cl)c(O)c2)o1.Cl.Cl [SB-710397],%Inh,STK16,4%
same,%Inh,STK33,0%
same,%Inh,STK35,0%
same,%Inh,STK36,0%
same,%Inh,STK39,33%
same,%Inh,SYK,17%
same,%Inh,SgK110,6%
same,%Inh,TAK1,0%
same,%Inh,TAOK1,0%
same,%Inh,TAOK2,0%
same,%Inh,TAOK3,0%
same,%Inh,TBK1,0%
same,%Inh,TEC,6%
same,%Inh,TESK1,43%
same,%Inh,TGFBR1; [1],0%
same,%Inh,TGFBR2,72%
same,%Inh,TIE1,7%
same,%Inh,TIE2,0%
same,%Inh,TLK1,0%
same,%Inh,TLK2,0%
CCn1c(-c2ccccn2)nc2cnccc21 [SB-736398],%Inh,STK16,0%
same,%Inh,STK33,0%
same,%Inh,STK35,1%
same,%Inh,STK36,0%
same,%Inh,STK39,31%
same,%Inh,SYK,0%
same,%Inh,SgK110,15%
same,%Inh,TAK1,0%
same,%Inh,TAOK1,0%
same,%Inh,TAOK2,33%
same,%Inh,TAOK3,0%
same,%Inh,TBK1,0%
same,%Inh,TEC,0%
same,%Inh,TESK1,0%
same,%Inh,TGFBR1; [1],21%
same,%Inh,TGFBR2,10%
same,%Inh,TIE1,0%
same,%Inh,TIE2,0%
same,%Inh,TLK1,0%
same,%Inh,TLK2,0%
CCn1c(-c2cccnc2O)nc2cnccc21 [SB-736715],%Inh,STK16,0%
same,%Inh,STK33,0%
same,%Inh,STK35,0%
same,%Inh,STK36,0%
same,%Inh,STK39,0%
same,%Inh,SYK,0%
same,%Inh,SgK110,0%
same,%Inh,TAK1,0%
same,%Inh,TAOK1,0%
same,%Inh,TAOK2,0%
same,%Inh,TAOK3,0%
same,%Inh,TBK1,0%
same,%Inh,TEC,0%
same,%Inh,TESK1,0%
same,%Inh,TGFBR1; [1],0%
same,%Inh,TGFBR2,0%
same,%Inh,TIE1,0%
same,%Inh,TIE2,6%
same,%Inh,TLK1,0%
same,%Inh,TLK2,0%
COc1cccc(NC(=O)NC2CCN(c3ccnc(Nc4ccc(F)cc4)n3)C2)c1 (centres unmarked) [GSK1379721],%Inh,STK16,16%
same,%Inh,STK33,0%
same,%Inh,STK35,0%
same,%Inh,STK36,0%
same,%Inh,STK39,9%
same,%Inh,SYK,0%
same,%Inh,SgK110,0%
same,%Inh,TAK1,0%
same,%Inh,TAOK1,0%
same,%Inh,TAOK2,0%
same,%Inh,TAOK3,2%
same,%Inh,TBK1,16%
same,%Inh,TEC,0%
same,%Inh,TESK1,32%
same,%Inh,TGFBR1; [1],15%
same,%Inh,TGFBR2,0%
same,%Inh,TIE1,0%
same,%Inh,TIE2,0%
same,%Inh,TLK1,6%
same,%Inh,TLK2,4%
CC(C)(C)c1ccc(C(=O)Nc2cn3cc(-c4cccnc4)ccc3n2)cc1,%Inh,STK16,27%
same,%Inh,STK33,6%
same,%Inh,STK35,0%
same,%Inh,STK36,4%
same,%Inh,STK39,0%
same,%Inh,SYK,0%
same,%Inh,SgK110,0%
same,%Inh,TAK1,11%
same,%Inh,TAOK1,0%
same,%Inh,TAOK2,2%
same,%Inh,TAOK3,0%
same,%Inh,TBK1,40%
same,%Inh,TEC,10%
same,%Inh,TESK1,4%
same,%Inh,TGFBR1; [1],1%
same,%Inh,TGFBR2,7%
same,%Inh,TIE1,4%
same,%Inh,TIE2,27%
same,%Inh,TLK1,46%
same,%Inh,TLK2,5%
Cc1ccccc1-n1cnc2c(N)ncnc21 [SKF-97510],%Inh,STK16,21%
same,%Inh,STK33,0%
same,%Inh,STK35,0%
same,%Inh,STK36,27%
same,%Inh,STK39,0%
same,%Inh,SYK,100%
same,%Inh,SgK110,0%
same,%Inh,TAK1,0%
same,%Inh,TAOK1,0%
same,%Inh,TAOK2,0%
same,%Inh,TAOK3,0%
same,%Inh,TBK1,7%
same,%Inh,TEC,9%
same,%Inh,TESK1,3%
same,%Inh,TGFBR1; [1],0%
same,%Inh,TGFBR2,0%
same,%Inh,TIE1,0%
same,%Inh,TIE2,0%
same,%Inh,TLK1,81%
same,%Inh,TLK2,7%
COc1cccc(-c2cc(-c3c[nH]nc3-c3ccccn3)ccn2)c1 [GW680338],%Inh,STK16,8%
same,%Inh,STK33,0%
same,%Inh,STK35,0%
same,%Inh,STK36,25%
same,%Inh,STK39,13%
same,%Inh,SYK,17%
same,%Inh,SgK110,17%
same,%Inh,TAK1,0%
same,%Inh,TAOK1,0%
same,%Inh,TAOK2,0%
same,%Inh,TAOK3,0%
same,%Inh,TBK1,0%
same,%Inh,TEC,0%
same,%Inh,TESK1,15%
same,%Inh,TGFBR1; 1 µM,54%
same,%Inh,TGFBR2,32%
same,%Inh,TIE1,0%
same,%Inh,TIE2,0%
same,%Inh,TLK1,0%
same,%Inh,TLK2,0%
Cc1cccc(-c2nc(-c3ccc(S(C)(=O)=O)cc3)sc2-c2ccnc(NCCc3ccccc3)c2)c1,%Inh,STK16,13%
same,%Inh,STK33,0%
same,%Inh,STK35,9%
same,%Inh,STK36,11%
same,%Inh,STK39,1%
same,%Inh,SYK,0%
same,%Inh,SgK110,9%
same,%Inh,TAK1,0%
same,%Inh,TAOK1,0%
same,%Inh,TAOK2,12%
same,%Inh,TAOK3,0%
same,%Inh,TBK1,24%
same,%Inh,TEC,0%
same,%Inh,TESK1,11%
same,%Inh,TGFBR1; [1],26%
same,%Inh,TGFBR2,0%
same,%Inh,TIE1,14%
same,%Inh,TIE2,19%
same,%Inh,TLK1,6%
same,%Inh,TLK2,4%
O=C(Nc1ccccc1)Nc1cccc(Oc2ccc3nccn3n2)c1,%Inh,STK16,0%
same,%Inh,STK33,1%
same,%Inh,STK35,11%
same,%Inh,STK36,0%
same,%Inh,STK39,0%
same,%Inh,SYK,12%
same,%Inh,SgK110,40%
same,%Inh,TAK1,0%
same,%Inh,TAOK1,0%
same,%Inh,TAOK2,0%
same,%Inh,TAOK3,0%
same,%Inh,TBK1,10%
same,%Inh,TEC,0%
same,%Inh,TESK1,0%
same,%Inh,TGFBR1; [1],5%
same,%Inh,TGFBR2,9%
same,%Inh,TIE1,0%
same,%Inh,TIE2,92.4%
same,%Inh,TLK1,17%
same,%Inh,TLK2,0%
COc1cc2ncn(-c3cc(OCC4CCCO4)c(C(N)=O)s3)c2cc1OC (centres unmarked) [GSK204607],%Inh,STK16,5%
same,%Inh,STK33,0%
same,%Inh,STK35,90%
same,%Inh,STK36,0%
same,%Inh,STK39,0%
same,%Inh,SYK,12%
same,%Inh,SgK110,0%
same,%Inh,TAK1,18%
same,%Inh,TAOK1,0%
same,%Inh,TAOK2,0%
same,%Inh,TAOK3,0%
same,%Inh,TBK1,23%
same,%Inh,TEC,0%
same,%Inh,TESK1,0%
same,%Inh,TGFBR1; [1],4%
same,%Inh,TGFBR2,0%
same,%Inh,TIE1,0%
same,%Inh,TIE2,0%
same,%Inh,TLK1,0%
same,%Inh,TLK2,11%
